From PubChem
Compounds with a hit are over-represented: about 4.2% of the library has one in this group of screens.
12-LOX inh: inhibitors of human 12S-lipoxygenase ALOX12; P18054; purified 12hLO, xylenol orange hydroperoxide absorbance; Potency, µM (series often up to 108 µM), for the others: at the highest dose activity change, negative = inhibition, usual class: inhibitors; 580,000 compounds, 1.1% hits; AID 1671190
Target sequence (P18054 whole entry, looked up): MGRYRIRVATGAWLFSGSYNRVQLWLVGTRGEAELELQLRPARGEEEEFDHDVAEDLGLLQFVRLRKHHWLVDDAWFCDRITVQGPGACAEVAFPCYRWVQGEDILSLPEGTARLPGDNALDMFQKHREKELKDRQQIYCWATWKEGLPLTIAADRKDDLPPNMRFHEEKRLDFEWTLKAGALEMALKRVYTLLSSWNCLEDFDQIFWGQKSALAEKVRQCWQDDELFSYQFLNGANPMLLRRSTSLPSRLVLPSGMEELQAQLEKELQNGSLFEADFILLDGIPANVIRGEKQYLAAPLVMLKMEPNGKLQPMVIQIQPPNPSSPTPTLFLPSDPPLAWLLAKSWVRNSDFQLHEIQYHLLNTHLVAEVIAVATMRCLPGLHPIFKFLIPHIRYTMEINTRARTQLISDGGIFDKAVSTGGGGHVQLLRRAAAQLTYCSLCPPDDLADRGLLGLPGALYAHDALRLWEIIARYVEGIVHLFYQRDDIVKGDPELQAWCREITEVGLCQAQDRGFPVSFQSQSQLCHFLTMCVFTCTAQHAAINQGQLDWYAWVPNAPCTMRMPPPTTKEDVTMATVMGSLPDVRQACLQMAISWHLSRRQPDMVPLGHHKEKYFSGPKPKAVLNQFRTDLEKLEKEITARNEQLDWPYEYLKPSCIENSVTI
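Purified human 12hLO at 150 nM in 25 mM Hepes, 0.01% Triton X-100, pH 7.0, preincubated 15 min at room temperature with compound. Reaction started with 40 uM arachidonic acid, 30 min at room temperature. Hydroperoxide measured by Fe-xylenol orange, 573/405 nm absorbance ratio.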
PLK1 PBD inh: PLK1 (human) polo-box domain binding inhibition. P53350. Potency, µM, for the others: max response, negative = inhibition, actives largely listed as inhibitors. Plk1 PBD binding of FITC phosphopeptide, fluorescence polarization. 360,000 compounds, 2.8% hits; note: series mostly up to about 57 µM; nearly all actives have a fitted effect of over 65% in size
VDR inh: vitamin D3 receptor (human) inhibition; VDR-SRC2-3 peptide fluorescence polarization, 2 h; P11473; Potency, µM, for inactives: max response, negative = inhibition, most hits filed as inhibitors; 400,000 compounds, 0.93% hits
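After 23 nl compound addition and a short centrifugation, plates sat for 2 hours at ambient temperature; polarization of fluorescence then indicated loss of VDR binding to peptide SRC2-3.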
Sfp inh: inhibitors of Bacillus subtilis Sfp phosphopantetheinyl transferase; Q9F4F7; Biochemical Sfp PPTase activity, qHTS; Potency, µM, inactives show largest response in the series, negative = inhibition, actives largely listed as inhibitors; 310,000 compounds, 3.5% hits; AID 1490;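 note: the enzyme is Sfp with the accession as filed and its product quenches rhodamine fluorescence; 0% = enzyme reaction without inhibitor and -100% = no enzyme wells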
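Fluorescence-quenching assay: 15 nM Sfp-PPTase preincubated 15 min at room temperature with compound, then 5 uM rhodamine-CoA and 12.5 uM BHQ-2-labelled YbbR peptide added. Fluorescence (ex 525/em 598 nm) read at start and after 30 min; difference gives rate.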
* hit, by the source's call; ? = inconclusive; . = no result shown; ! = repeats disagree. Calls come from the whole dose curve; as a rule, active = well fitted curve in the direction sought with a large enough effect; inconclusive = small, poorly fitted or top-dose-only effect, or another doubt; inactive = no such curve, though single readings can be large; an effect the other way counts as inactive or inconclusive. Unless noted, % is set by controls: 0 for no effect and ±100 for the full control effect; potency is the fitted concentration of half-maximal effect.

SMILES | 12-LOX inh | PLK1 PBD inh | VDR inh | Sfp inh
Cc1ccc(OCC(=O)Nc2cc(C(C)(C)C)on2)cc1C | -82% | -7% | 1% | 45µM*
O=C(CN(c1ccccc1)S(=O)(=O)c1ccccc1)N/N=C/c1ccco1 | -15% | -8% | -25% | 11%
Cc1cc(/C=c2\sc3nc4ccccc4n3c2=O)c(C)n1-c1ccc(C(=O)O)cc1 | ? | 21µM* | -3% | -18%
CCCCC[n+]1cccc2c3ccccc3ccc21 | 45µM* | 0% | 3% | 17%
COCCOc1ccc(C(F)(F)F)cc1NC(=O)c1ccc(C(F)(F)F)cc1 | 12% | -8% | 6% | 15%
COc1ccc(NC(=O)CN(C)S(=O)(=O)c2cnc[nH]2)cc1OC | 0% | -2% | -2% | 9%
COC(=O)CSc1nnc(C)c(=O)[nH]1 | -24% | -7% | 6% | -5%
COc1ccc(CN(Cc2ccc(C(=O)O)cc2)C(=S)Nc2ccccc2F)cc1OC | -3% | -12% | -16% | 50µM*
O=C(NCCCCc1ccccc1)c1cccc(NC(=O)C2CC2)c1 | -13% | 19µM* | 79µM* | .
CCOC(=O)C1=C(c2ccccc2)NC(SCC)=C(C#N)C1c1cccnc1 (centres undefined) | -8% | -4% | 0% | -4%
O=C(O)c1ccc(Nc2nc(-c3cc4ccccc4oc3=O)cs2)cc1O | 40µM* | 24µM* | -10% | 35µM*
COc1ccc(CCNC(=S)N2CCC(C(N)=O)CC2)cc1 | -8% | 34µM* | -1% | 56µM*
Cc1ccccc1NC(=O)c1cccc(S(=O)(=O)Nc2cccc(C(=O)O)c2)c1 | -1% | 4% | 10% | -8%
Cc1cccc(C(=O)N=c2c(C#N)cc3c(=O)n4cccc(C)c4nc3n2Cc2ccco2)c1 | 35µM*! | -28% | -25% | 28µM*
CC1CC1C(=O)Nc1nc(-c2cccs2)c(-c2cccs2)s1 (centres undefined) | ? | -1% | -13% | 50µM*
c1ccc(-c2csc3ncnc(N4CCc5ccccc5C4)c23)cc1 | 12% | 0% | -2% | -16%
Cc1ccc(S(=O)(=O)ON2C(=O)c3cccc4cccc(c34)C2=O)cc1 | -4% | -11% | 1% | -6%
COc1cc2c(cc1[N+](=O)[O-])-c1ccc([N+](=O)[O-])cc1C2=NNC(N)=S | . | 9.5µM* | . | .
CN1CCCN(Cc2cccc3ccccc23)CC1 | ? | 7% | 0% | -30%
Cc1noc(C)c1COc1ccc(CC(=O)Nc2nc(C3CC3)cs2)cc1 | -18% | . | . | .
COc1ccc(-c2nc(C)c(CCNS(=O)(=O)c3ccc(F)cc3)s2)cc1OC | ? | . | 16% | .
CCCNC(=O)Cc1ccc2c(c1)CCCC2 | -10% | . | . | .
CC(C)CC(=O)N1CCN(C(=O)CCC2CCCC2)CC1 | 5% | 27µM* | -10% | 8%
COCCCNC(=S)NNC(=O)CSCc1ccccc1 | -1% | . | . | .
CS(=O)(=O)Nc1cccc(-c2cc(NCc3ccccc3)ncn2)c1 | 11µM* | . | -2% | 2%
SMILES | 12-LOX inh | PLK1 PBD inh | VDR inh | Sfp inh
COc1ccc2nc(-c3ccco3)c(-c3ccco3)nc2c1 | 18µM* | ? | ? | 7.1µM*
c1ccc(-c2nc(-c3ccco3)n3ccccc23)cc1 | ? | -23% | -15% | 7.1µM*
Nc1nc2ccccc2[nH]1 | 6% | -3% | -7% | 4%
CCN(CC(=O)Nc1ccccc1C(F)(F)F)C(=O)c1ccc(NC(=O)c2cccs2)cc1 | 1% | 3% | . | .
CC1(C)Cc2c(C#N)c(N3CCN(C(=O)c4ccccc4Cl)CC3)nc(-c3ccco3)c2CS1 | 8% | ? | -19% | -99%
O=C(CC1CS(=O)(=O)CC1CC(=O)Nc1ccc2c(c1)OCCO2)Nc1ccc2c(c1)OCCO2 (centres undefined) | -6% | -29% | ? | 22µM*
CN(Cc1ccco1)c1ncnc2ccc(-c3ccc4c(c3)OCO4)cc12 | ? | . | 40µM*! | 45µM*
CN1/C(=C/c2cccc[n+]2CCO)Sc2ccccc21 | 45µM* | 11% | -8% | -1%
COC1CCN(C(=O)c2ccnc(-c3nnc4ccc(N5CCOCC5)nn34)c2)CC1 | 100µM* | . | . | .
S=c1[nH]nc(C2CCCCC2)n1/N=C/c1ccc(Br)cc1 | 1% | ? | 16% | ?
CC1(C(=O)NC2CCCC2)CCC(=O)N1Cc1ccccc1 (centres undefined) | -7% | -8% | 5% | 18%
C/C(=C\C(=O)c1c(O)cc(C)oc1=O)N(C)C | -19% | 30µM* | 5% | -9%
COc1cccc2sc3ccc(C#CC4(N)CCCCC4)cc3c(=O)c12 | -7% | -1% | -3% | 79µM*
CCC(CC)C(=O)c1c[nH]c(C(=O)NCCc2ccccn2)c1 | 4% | 27µM* | 8% | 9%
COC(=O)c1cc(-c2ccccc2)nc2ccccc12 | 10% | . | . | .
NCCCCCCCCCCNS(=O)(=O)c1cccc2c(Cl)cccc12 | ? | . | 24% | 50µM*
Fc1ccccc1CSc1ccc(-c2ccco2)nn1 | -10% | ? | -13% | 56µM*
O=C1NC2(CCCCC2)C(=O)N1/N=C/c1ccc(O)cc1O | 0% | 21µM* | -26% | -12%
N#C/C(=C\c1ccccc1)c1ccccn1 | -23% | -16% | -10% | 12%
CCC(C)NC(=O)c1c(N)n(/N=C/c2cccnc2)c2nc3ccccc3nc12 (centres undefined) | -2% | 1% | -5% | ?
CC(C)(C)C(=O)Nc1cccc(NC(=O)C2CCCCC2)c1 | -7% | . | . | .
O=C(CSc1ccc(-c2ccccc2)nn1)N1CCN(c2ccccc2)CC1 | 2% | -4% | -2% | 79µM*
CCOC(=O)N1CCC2(CC1)CC(=O)c1cc(O)ccc1O2 | -4% | 0% | -8% | 13%
Cc1ccccc1C1(CCN2CCCCC2)CCOC(C)(C)C1 (centres undefined) | 4% | 0% | -17% | 2%
O=C1NC(=S)SC1=C1CCCC1 | ? | ? | -10% | 40µM*
SMILES | 12-LOX inh | PLK1 PBD inh | VDR inh | Sfp inh
Cc1cc(C)n(-c2nc(N(c3ccccc3)c3ccccc3)nc(-n3nc(C)cc3C)n2)n1 | . | -6% | -2% | 50µM*
Cc1ccc2c(c1)cc(CN(Cc1ccco1)C(=O)N1CCOCC1)c1nnnn12 | 2% | 5% | -11% | 6%
O=c1cc(-c2ccccc2)oc2ccc(Br)cc12 | ? | 3% | -19% | .
c1csc(-c2nn3c(Cn4cnc5ccccc54)nnc3s2)c1 | ? | 21µM* | -37% | -85%
Cc1nc([C@@H]2CN(S(=O)(=O)C(C)C)C[C@H]2C(N)=O)n[nH]1 | 50µM* | . | . | .
O=[N+]([O-])c1cc2c(cc1/C=N/n1c(-c3ccccc3)n[nH]c1=S)OCO2 | ? | ? | -3% | 40µM*
O=C(CCc1nnc(C2CCCCC2)o1)NCc1cccc(-n2cccn2)c1 | 3% | -3% | -4% | 15%
CN=C1S/C(=C\c2ccc(N3CCCC3)c(F)c2)C(=O)N1C | -7% | -23% | 11% | 71µM*
COc1cccc(NS(=O)(=O)c2cc(C)ccc2OC)c1 | 0% | 8.4µM* | ? | 6%
COc1cccc(-c2ccc3ncnc(NCc4cccnc4)c3c2)c1 | ? | . | -10% | 12%
CN(Cc1ccccc1F)c1ncnc2sccc12 | -11% | 3% | 2% | -1%
COc1ccc(CC(=O)N/N=C/c2cccn2-c2ccc([N+](=O)[O-])cc2)cc1OC | -15% | -9% | 11% | 56µM*
